# According to the supplement of paper PMC12067093, “Discovery and optimisation of a covalent ligand for TRIM25 and its application to targeted protein ubiquitination” (Chemical Science, 2025):
# Targets with the largest changes are over-represented here; the source holds about 21,000 in all.
# Molecular target: SLTM_Q9NWH9_107_KHEADELSGDASVEDDAFIKDCELENQEAHEQDGNDELK (UniProt Q9NWH9)
# Experiment: probe-labelled cysteine peptide fold change vs DMSO (competition) (log2 fold change); higher = less target engagement (more negative = stronger competition)
# Conditions: THP-1, incubation time: 4 h
# 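Note: competitive profiling in live THP-1 cells: cysteine peptides tagged with an iodoacetamide desthiobiotin (IA-DTB) probe, intensity after compound treatment relative to DMSO-treated cells.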
# Sequence of UniProt Q9NWH9 (Q9NWH9 whole entry, looked up): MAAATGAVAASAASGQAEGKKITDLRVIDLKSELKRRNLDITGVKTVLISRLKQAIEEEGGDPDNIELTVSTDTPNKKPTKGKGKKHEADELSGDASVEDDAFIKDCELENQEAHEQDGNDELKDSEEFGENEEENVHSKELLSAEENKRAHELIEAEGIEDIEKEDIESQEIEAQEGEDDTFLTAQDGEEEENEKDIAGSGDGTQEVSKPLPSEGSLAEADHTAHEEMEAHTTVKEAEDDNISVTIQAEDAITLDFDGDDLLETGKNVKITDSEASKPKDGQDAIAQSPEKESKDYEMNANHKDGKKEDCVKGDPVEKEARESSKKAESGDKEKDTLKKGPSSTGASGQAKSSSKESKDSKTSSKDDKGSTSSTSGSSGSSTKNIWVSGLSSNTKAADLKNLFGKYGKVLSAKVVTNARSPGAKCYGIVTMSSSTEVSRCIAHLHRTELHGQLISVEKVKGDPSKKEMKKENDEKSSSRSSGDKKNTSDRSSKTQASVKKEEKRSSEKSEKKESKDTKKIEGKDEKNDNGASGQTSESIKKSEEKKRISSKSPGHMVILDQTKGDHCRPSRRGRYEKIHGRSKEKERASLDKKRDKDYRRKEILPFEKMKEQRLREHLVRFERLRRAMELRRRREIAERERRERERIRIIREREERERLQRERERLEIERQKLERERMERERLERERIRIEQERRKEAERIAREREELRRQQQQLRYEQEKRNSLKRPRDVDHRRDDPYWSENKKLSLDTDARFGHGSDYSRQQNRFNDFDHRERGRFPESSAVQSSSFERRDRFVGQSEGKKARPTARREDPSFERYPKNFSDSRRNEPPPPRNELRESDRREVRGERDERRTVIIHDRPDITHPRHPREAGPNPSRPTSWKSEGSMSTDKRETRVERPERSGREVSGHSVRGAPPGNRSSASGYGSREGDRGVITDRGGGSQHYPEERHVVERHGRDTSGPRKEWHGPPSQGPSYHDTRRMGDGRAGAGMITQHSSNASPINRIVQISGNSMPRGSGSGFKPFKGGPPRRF
structure (smiles),measurement,setting,value
Cc1cc(C(=O)N2CCCN(C(=O)CCl)CC2)ccc1-c1ccccc1 [compound 10],probe-labelled cysteine peptide fold change,10 µM,0.0217
same,probe-labelled cysteine peptide fold change,50 µM,-1.37
